# Laboratory results published in PubChem BioAssay.
# Potency and affinity values are given separately. Inconclusive results are not listed. Where a call stands in place of a potency, no number is given. Calls of active or inactive are those of the source.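 Rule for the calls, unless noted: active = signal-lowering compounds whose fitted half-maximal concentration is at or below twice the top tested dose in every run; inconclusive = runs disagree, flat 30 to 70% inhibition, or poor curve fit; inactive = the rest.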
# Tests used:
# [1] = cytotoxicity in PAX8-dependent RMG-1 cells, dose response, cell-based, cherry-pick (AID 687029;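 active = signal drop whose fitted half-maximal concentration is at most twice the top valid dose, in every test run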;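 note: cells exposed to compound for 96 hours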)
# [2] = inhibitors of CMV-promoter luciferase reporter, dose response, counter-screen for Pax8 inhibitor project, cell-based, HEK293, luminescence, dry powder (AID 743020);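 note: HEK293 cells stably expressing the CMV luciferase reporter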
# [3] = non-specific cell cytotoxicity, dose response, cytotoxicity control for PAX8 inhibitor project, plate reader, dry powder samples (AID 743021; call rule not given here)
SMILES,outcome [1],outcome [2],outcome [3]
C/C(=N\NC(=O)c1n[nH]c2c1CCC2)c1cccs1,inactive,inactive,
Cc1cccc(-n2ncc(Cl)c(Cl)c2=O)c1,inactive,inactive,
COc1ccc(N(Cc2cc3cc(OC)ccc3[nH]c2=O)S(=O)(=O)c2ccc(NC(C)=O)cc2)cc1,inactive,inactive,
CC(C)=CCC/C(C)=C/CN1C(=O)N(c2ccc(F)cc2)[C@H]2C[C@@H](c3ccccc3)[C@@H](C)[C@@H](C(=O)N3CCOCC3)C[C@H]21,inactive,inactive,
CCCCCCCN(C(=O)CCl)c1cccc(C)c1,inactive,inactive,
CCC[C@@H](CN[C@@H](CNC)[C@H](C)CC)NCC1CCC(C(C)(C)C)CC1 (some centres undefined),inactive,inactive,
C(=C\c1ccc(C2[C@@H]3CN(Cc4ccc5c(c4)OCO5)C[C@H]2N3)cc1)/c1ccccc1 (some centres undefined),inactive,inactive,
COc1ccc(OC)c(N(CCN2C(=O)c3ccccc3C2=O)C(=O)CCl)c1,inactive,inactive,
Cc1ccc(C(=O)O/N=C(\N)c2ccccn2)cc1,inactive,inactive,
CC(C)Nc1ccc(Nc2ccnc3cc4ccccc4cc23)cc1,inactive,inactive,
COC1C(CO)OC(n2c3c(Cl)cccc3c3c4c(c5c6cccc(Cl)c6[nH]c5c32)C(=O)NC4=O)C(O)C1O (centres undefined),inactive,inactive,inactive
COc1ccc(N2C(=O)CC(Sc3nnnn3-c3ccc(F)cc3)C2=O)cc1 (centres undefined),inactive,inactive,
Cc1nc2c(=O)n(C)c(=O)n(C)c2nc1Cl,inactive,inactive,
C=C1C(=O)[C@]23C[C@H]1CCC2[C@@]1(C)C(C[C@@H]3O)[C@](C)(C(=O)OC)CC[C@@H]1O (some centres undefined),inactive,inactive,
COc1ccc(C(=O)O/N=C(\N)c2ccccn2)cc1,inactive,inactive,
C=CC[C@@H](CC(=O)N[C@H](CO)Cc1ccccc1)C(=O)N[C@H](COC(=O)[C@@H](CC=C)Cc1ccc(F)cc1)Cc1c[nH]c2ccccc12,inactive,inactive,inactive
CC(=O)Nc1ccc(NC(=O)c2nc(S(=O)(=O)Cc3ccccc3)ncc2Cl)cc1,inactive,inactive,inactive
CNC(=O)c1cc(Oc2ccc(NC(=O)Nc3ccc(Cl)c(C(F)(F)F)c3)cc2)ccn1,inactive,inactive,inactive

SMILES,outcome [1],outcome [2],outcome [3]
CN1CC(=O)N2C(c3ccc(Cl)cc3)c3[nH]c4ccccc4c3C[C@H]2C1=O (some centres undefined),inactive,inactive,inactive
CCOc1ccc(C(=O)C(CN2CCOCC2)c2ccccc2)cc1 (centres undefined),inactive,inactive,inactive
CCCOc1ccc2[nH]c(C(=O)N/N=C/c3cc(OC)c(OC)c(OC)c3)cc2c1,inactive,inactive,inactive
Cn1nnnc1Sc1ncnc2scc(-c3ccc(Br)cc3)c12,inactive,inactive,inactive
COc1ccc(S(=O)(=O)N(C)C[C@H]2Oc3ccc(NC(=O)Nc4ccc(C(F)(F)F)cc4)cc3C(=O)N([C@H](C)CO)C[C@@H]2C)cc1,inactive,inactive,inactive
O=S(=O)(Nc1cc(Sc2ncn[nH]2)c(O)c2ccccc12)c1ccccc1,inactive,inactive,inactive
CN1CCN(c2ccc(S(=O)(=O)N3CCCCC3)cc2NC(=O)/C=C/c2ccc(Cl)c([N+](=O)[O-])c2)CC1,inactive,inactive,inactive
COc1cccc2c1C(=O)c1c(O)c3c(c(O)c1C2=O)C[C@](O)(C(C)=O)C[C@H]3O[C@@H]1C[C@@H](N)[C@@H](O)[C@@H](C)O1,inactive,inactive,inactive
Cn1c(=O)c([N+](=O)[O-])c(Cl)c2ccccc21,inactive,inactive,inactive
O=C(COC(=O)c1ccco1)Nc1cccc(S(=O)(=O)N2CCOCC2)c1,inactive,inactive,inactive
Cc1ccc(S(=O)(=O)N(C)C[C@H]2Oc3c(NC(=O)Nc4cccc5ccccc45)cccc3C(=O)N([C@@H](C)CO)C[C@@H]2C)cc1,inactive,inactive,inactive
CC[C@]1(O)C[C@@H]2CN(CCc3c([nH]c4ccccc34)[C@@](C(=O)OC)(c3cc4c(cc3OC)N(C)[C@H]3[C@@](O)(C(=O)OC)[C@H](OC(C)=O)[C@]5(CC)C=CCN6CC[C@]43[C@@H]65)C2)C1,inactive,inactive,inactive
COCCN(CC(=O)NC1CCCCC1)C(=O)/C=C/C(=O)c1ccc(OC)cc1O,inactive,inactive,inactive
COc1cc(C2C3=C(COC3=O)OC(C)(C)Oc3cc4c(cc32)OCO4)cc(OC)c1OC (centres undefined),inactive,inactive,inactive
CSc1nc(-c2ccccc2)nc(C(Cl)Cl)n1,inactive,inactive,inactive
COc1ccc(C(=O)CCS(=O)(=O)c2ccc(C)cc2)cc1OC,inactive,inactive,inactive
CC(/C=C1\SC(=O)N(CC(=O)Nc2ccc(O)cc2)C1=O)=C\c1ccccc1,inactive,inactive,inactive
S=C1SCN(Cc2cccnc2)CN1Cc1cccnc1,inactive,inactive,inactive
